Active and inactive are the calls of the source.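 Rule for the calls: active = compound raises insulin release from rat beta cells at 5 mM glucose, no numeric limit stated; inactive = the rest.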
Note: reference of the scale not given here.

A short description of the first experiment: stimulators of nuclear beta-catenin in C2C12, primary screen, imaging, WNT3A-conditioned medium, mouse C2C12, NPC library (AID 1117326). The conditions noted are these: stimulation, at 2 µM, stronger effect = higher value.
Consider `C[C@]12CCC(=O)C=C1CC[C@@H]1[C@@H]2[C@@H](O)C[C@@]2(C)[C@H]1CC[C@]2(O)C(=O)COP(=O)(O)O`, for which the nuclear beta-catenin stimulation was -0.1%.

For `CCCc1ncc(C[n+]2ccccc2C)c(N)n1`, the nuclear beta-catenin stimulation is -2%.

Consider `COc1cc(NS(=O)(=O)c2ccc(N)cc2)nc(OC)n1`, for which the nuclear beta-catenin stimulation came to 0.4%.

Regarding `Cc1cc(NC(=O)C2=C(O)c3ccccc3S(=O)(=O)N2C)no1`, the nuclear beta-catenin stimulation worked out at 1.7%.

For the compound `O=C(O)[C@@H](O)[C@H](O)[C@H](O)[C@@H](O)C(=O)O`, the nuclear beta-catenin stimulation is -0.3%.

As for `CN1CCOC(c2ccccc2)c2ccccc2C1` (stereo unspecified), the nuclear beta-catenin stimulation is -1.3%.

Take `Cc1cccc(N(C)C(=S)Oc2ccc3ccccc3c2)c1`: the nuclear beta-catenin stimulation amounted to 1.3%.

Regarding `O=C1c2ccccc2C(=O)C1c1ccccc1`, the nuclear beta-catenin stimulation was found to be 0.6%.

With `Cc1onc(-c2ccccc2Cl)c1C(=O)N[C@@H]1C(=O)N2[C@@H]1SC(C)(C)[C@@H]2C(=O)O`, the nuclear beta-catenin stimulation was determined as 0.3%.

Consider `CO[C@]12C[C@@H](COC(=O)c3cncc(Br)c3)CN(C)[C@@H]1Cc1cn(C)c3cccc2c13`, for which the nuclear beta-catenin stimulation was 2.5%.

In the case of `Cc1ccccc1OCC(O)CO` (stereo unspecified), the nuclear beta-catenin stimulation was 2.4%.

Take `Cc1ccc(C(C)C)cc2c(C)ccc1-2`: the nuclear beta-catenin stimulation is 0.2%.

In the case of `O=C1C(=O)c2ccccc2C(O)=C1C1CCC(c2ccc(Cl)cc2)CC1` (stereo unspecified), the nuclear beta-catenin stimulation is -1%.

For the compound `Cc1ccc2c(Cl)cc(Cl)c(O)c2n1`, the nuclear beta-catenin stimulation was -1%.

In the case of `NC(N)=NS(=O)(=O)c1ccc(N)cc1`, the nuclear beta-catenin stimulation amounted to 0.1%.

Consider `CCOc1ccc(NC(C)=O)cc1`, for which the nuclear beta-catenin stimulation is -0.9%.

With `Cn1c(=O)c2c(ncn2CC(O)CO)n(C)c1=O` (stereo unspecified), the nuclear beta-catenin stimulation came out at 0.8%.

As for `Cc1cc(=O)n(-c2ccccc2)n1C`, the nuclear beta-catenin stimulation was found to be 0.3%.

As for `O=C(O)c1ccccc1Nc1cccc(C(F)(F)F)c1`, the nuclear beta-catenin stimulation amounted to 2.3%.

`CC1=NN(c2ccccc2)C(=O)C1`: the nuclear beta-catenin stimulation is 0.8%.

`Cc1c(C(=O)O)c(O)cc2c1C(=O)c1c(O)c([C@@H]3O[C@H](CO)[C@@H](O)[C@H](O)[C@H]3O)c(O)c(O)c1C2=O`: the nuclear beta-catenin stimulation is 0.8%.

`CC(C)(Sc1cc(C(C)(C)C)c(O)c(C(C)(C)C)c1)Sc1cc(C(C)(C)C)c(O)c(C(C)(C)C)c1`: the nuclear beta-catenin stimulation was determined as 6%.

On to `CN1C(C(=O)Nc2ccccn2)=C(O)c2sccc2S1(=O)=O`, for which the nuclear beta-catenin stimulation came out at 1%.

Regarding `CCCCC(=O)O[C@]1(C(=O)CO)[C@@H](C)C[C@H]2[C@@H]3CCC4=CC(=O)C=C[C@]4(C)[C@@]3(F)[C@@H](O)C[C@@]21C`, the nuclear beta-catenin stimulation was found to be 5.5%.

In the case of `COc1ccccc1OCC(O)CO` (stereo unspecified), the nuclear beta-catenin stimulation stood at 0.9%.

On to `CCCCOc1cc(C(=O)NCCN(CC)CC)c2ccccc2n1`, for which the nuclear beta-catenin stimulation was 1.8%.

Take `CC1(C)O[C@H]2CC(=O)OC[C@]23[C@H]2CC[C@@]4(C)[C@H](c5ccoc5)OC(=O)[C@H]5O[C@]54[C@]2(C)C(=O)C[C@@H]13`: the nuclear beta-catenin stimulation was determined as 0.6%.

`CC1=CC(=O)c2ccccc2C1=O`: the nuclear beta-catenin stimulation was found to be 0.1%.

Consider `COc1ccc2c(c1)c(CC(=O)OCC(=O)O)c(C)n2C(=O)c1ccc(Cl)cc1`, for which the nuclear beta-catenin stimulation came to 0.4%.

`CC/C(=C(/CC)c1ccc(O)cc1)c1ccc(O)cc1`: the nuclear beta-catenin stimulation is -0.2%.

For the compound `COc1cc(C(=O)NCc2ccc(OCCN(C)C)cc2)cc(OC)c1OC`, the nuclear beta-catenin stimulation turned out to be 5.8%.

Regarding `O=C1c2ccccc2C(=O)c2c1ccc(O)c2O`, the nuclear beta-catenin stimulation is 0.3%.

For the compound `CCN(CC)CCOC(=O)C(c1ccccc1)c1ccccc1`, the nuclear beta-catenin stimulation is -1.4%.

As for `CC1=C(C(=O)O)N2C(=O)[C@@H](NC(=O)[C@H](N)C3=CCC=CC3)[C@H]2SC1`, the nuclear beta-catenin stimulation is -2.4%.

`NC(=O)NC1NC(=O)NC1=O` (stereo unspecified): the nuclear beta-catenin stimulation came out at 1.1%.

Take `CC(C)NC[C@@H](O)COc1cccc2ccccc12`: the nuclear beta-catenin stimulation was determined as 1.7%.

Consider `N=C(N)N`, for which the nuclear beta-catenin stimulation was found to be 0.6%.

Consider `CCOC(=O)[C@H](CCc1ccccc1)N[C@@H](C)C(=O)N1CCC[C@H]1C(=O)O`, for which the nuclear beta-catenin stimulation worked out at 1.5%.

The nature of another experiment: stimulators of insulin release from INS-1E, primary screen, cell-based, 5 mM glucose, NPC library (AID 1117329). The conditions noted are these: rat INS-1E insulin secretion, at 10 µM, stronger effect = higher value.
Consider `C[C@]12CCC(=O)C=C1CC[C@@H]1[C@@H]2[C@@H](O)C[C@@]2(C)[C@H]1CC[C@]2(O)C(=O)COP(=O)(O)O`, for which the insulin secretion stimulation was 1.8% (inactive).

For the compound `CCCc1ncc(C[n+]2ccccc2C)c(N)n1`, the insulin secretion stimulation was 0.95% (inactive).

In the case of `COc1cc(NS(=O)(=O)c2ccc(N)cc2)nc(OC)n1`, the insulin secretion stimulation is 1.8% (inactive).

As to `Cc1cc(NC(=O)C2=C(O)c3ccccc3S(=O)(=O)N2C)no1`, the insulin secretion stimulation was -1.3% (inactive).

As for `O=C(O)[C@@H](O)[C@H](O)[C@H](O)[C@@H](O)C(=O)O`, the insulin secretion stimulation is 3.6% (inactive).

Consider `CN1CCOC(c2ccccc2)c2ccccc2C1` (stereo unspecified), for which the insulin secretion stimulation was 1.8% (inactive).

For `Cc1cccc(N(C)C(=S)Oc2ccc3ccccc3c2)c1`, the insulin secretion stimulation is 0.4% (inactive).

For `O=C1c2ccccc2C(=O)C1c1ccccc1`, the insulin secretion stimulation is -1.2% (inactive).

Turning to `Cc1onc(-c2ccccc2Cl)c1C(=O)N[C@@H]1C(=O)N2[C@@H]1SC(C)(C)[C@@H]2C(=O)O`, the insulin secretion stimulation is -0.3% (inactive).

For `CO[C@]12C[C@@H](COC(=O)c3cncc(Br)c3)CN(C)[C@@H]1Cc1cn(C)c3cccc2c13`, the insulin secretion stimulation is 8.2% (inactive).

Consider `Cc1ccccc1OCC(O)CO` (stereo unspecified), for which the insulin secretion stimulation was -1.2% (inactive).

Regarding `Cc1ccc(C(C)C)cc2c(C)ccc1-2`, the insulin secretion stimulation is -0.7% (inactive).

Take `O=C1C(=O)c2ccccc2C(O)=C1C1CCC(c2ccc(Cl)cc2)CC1` (stereo unspecified): the insulin secretion stimulation was 1.1% (inactive).

As to `Cc1ccc2c(Cl)cc(Cl)c(O)c2n1`, the insulin secretion stimulation is -0.8% (inactive).

As to `NC(N)=NS(=O)(=O)c1ccc(N)cc1`, the insulin secretion stimulation is -1.4% (inactive).

With `CCOc1ccc(NC(C)=O)cc1`, the insulin secretion stimulation was -2.2% (inactive).

For `Cn1c(=O)c2c(ncn2CC(O)CO)n(C)c1=O` (stereo unspecified), the insulin secretion stimulation is 1.1% (inactive).

`Cc1cc(=O)n(-c2ccccc2)n1C`: the insulin secretion stimulation is -0.2% (inactive).

Regarding `O=C(O)c1ccccc1Nc1cccc(C(F)(F)F)c1`, the insulin secretion stimulation is 0.1% (inactive).

With `CC1=NN(c2ccccc2)C(=O)C1`, the insulin secretion stimulation was -2.2% (inactive).

For the compound `Cc1c(C(=O)O)c(O)cc2c1C(=O)c1c(O)c([C@@H]3O[C@H](CO)[C@@H](O)[C@H](O)[C@H]3O)c(O)c(O)c1C2=O`, the insulin secretion stimulation is 4.4% (inactive).

Regarding `CC(C)(Sc1cc(C(C)(C)C)c(O)c(C(C)(C)C)c1)Sc1cc(C(C)(C)C)c(O)c(C(C)(C)C)c1`, the insulin secretion stimulation was 3.7% (inactive).

For the compound `CN1C(C(=O)Nc2ccccn2)=C(O)c2sccc2S1(=O)=O`, the insulin secretion stimulation was 1.6% (inactive).

`CCCCC(=O)O[C@]1(C(=O)CO)[C@@H](C)C[C@H]2[C@@H]3CCC4=CC(=O)C=C[C@]4(C)[C@@]3(F)[C@@H](O)C[C@@]21C`: the insulin secretion stimulation was -4.4% (inactive).

Take `COc1ccccc1OCC(O)CO` (stereo unspecified): the insulin secretion stimulation is -0.3% (inactive).

On to `CCCCOc1cc(C(=O)NCCN(CC)CC)c2ccccc2n1`, for which the insulin secretion stimulation was 1.6% (inactive).

Consider `CC1(C)O[C@H]2CC(=O)OC[C@]23[C@H]2CC[C@@]4(C)[C@H](c5ccoc5)OC(=O)[C@H]5O[C@]54[C@]2(C)C(=O)C[C@@H]13`, for which the insulin secretion stimulation is 0.05% (inactive).

Turning to `CC1=CC(=O)c2ccccc2C1=O`, the insulin secretion stimulation was -1.3% (inactive).

As for `COc1ccc2c(c1)c(CC(=O)OCC(=O)O)c(C)n2C(=O)c1ccc(Cl)cc1`, the insulin secretion stimulation was 2.2% (inactive).

Regarding `CC/C(=C(/CC)c1ccc(O)cc1)c1ccc(O)cc1`, the insulin secretion stimulation is 0.8% (inactive).

Consider `COc1cc(C(=O)NCc2ccc(OCCN(C)C)cc2)cc(OC)c1OC`, for which the insulin secretion stimulation was 2.5% (inactive).

As to `O=C1c2ccccc2C(=O)c2c1ccc(O)c2O`, the insulin secretion stimulation was -2% (inactive).

`CCN(CC)CCOC(=O)C(c1ccccc1)c1ccccc1`: the insulin secretion stimulation was 13.6% (inactive).

As for `CC1=C(C(=O)O)N2C(=O)[C@@H](NC(=O)[C@H](N)C3=CCC=CC3)[C@H]2SC1`, the insulin secretion stimulation is 0.35% (inactive).

In the case of `NC(=O)NC1NC(=O)NC1=O` (stereo unspecified), the insulin secretion stimulation is -2.3% (inactive).

In the case of `CC(C)NC[C@@H](O)COc1cccc2ccccc12`, the insulin secretion stimulation is 15.3% (inactive).

In the case of `N=C(N)N`, the insulin secretion stimulation was 1.1% (inactive).

On to `CCOC(=O)[C@H](CCc1ccccc1)N[C@@H](C)C(=O)N1CCC[C@H]1C(=O)O`, for which the insulin secretion stimulation is 0.7% (inactive).

Source of the values: PubChem BioAssay.
